Experimental data from PubChem BioAssay AID1159580 (chemical genetic matrix, 2015).
In all, about 5,500 compounds went through this assay and about 2,000 (36%) were called active. Inconclusive results (about 18%) are left out. Rule as the data show it: active = normalized growth mostly below about 0.91 (no sharp cut-off); inconclusive = no clear call, values can overlap the other calls; inactive = mostly above about 0.92. The list shows a part of the results.

Assay: chemical genetic growth profiling, strain panel (AID 1159580);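 also: tested at 20 µM; growth read once vehicle control cultures reached saturation at 30 °C; 1 = growth at the plate median or of vehicle wells; lower values mean less growth of the strain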
Details: growth OD

Measured: normalized growth

NS(=O)(=O)c1cc2c(cc1C(F)(F)F)NC(Cc1ccccc1)NS2(=O)=O (centres undefined)
inactive: S. cerevisiae deletion strains, locus YJR066W, strain TOR1, stronger effect = lower value 0.949 | S. cerevisiae deletion strains, locus YKL009W, strain mrt4, stronger effect = lower value 0.983 | S. cerevisiae deletion strains, locus YKL068W, stronger effect = lower value 1 | S. cerevisiae deletion strains, locus YKL085W, strain MDH1 (second series), stronger effect = lower value 0.999 | S. cerevisiae deletion strains, locus YKL085W, strain MDH1, stronger effect = lower value 0.999 | S. cerevisiae deletion strains, locus YKL160W, strain elf1, stronger effect = lower value 0.977 | S. cerevisiae deletion strains, locus YKL190W, strain CNB1, stronger effect = lower value 1 | S. cerevisiae deletion strains, locus YKR001C, strain vps1, stronger effect = lower value 0.982 | S. cerevisiae deletion strains, locus YKR026C, strain gcn3, stronger effect = lower value 0.998 | S. cerevisiae deletion strains, locus YKR091W, strain srl3, stronger effect = lower value 0.982 | S. cerevisiae deletion strains, locus YLL001W, strain dnm1, stronger effect = lower value 0.981 | S. cerevisiae deletion strains, locus YLL026W, stronger effect = lower value 0.991 | S. cerevisiae deletion strains, locus YLL041C, strain sdh2, stronger effect = lower value 0.985 | S. cerevisiae deletion strains, locus YLR027C, strain aat2, stronger effect = lower value 0.985 | S. cerevisiae deletion strains, locus YLR039C, strain RIC1, stronger effect = lower value 1.04 | S. cerevisiae deletion strains, locus YLR058C, strain SHM2, stronger effect = lower value 1 | S. cerevisiae deletion strains, locus YLR102C, strain apc9, stronger effect = lower value 1.01 | S. cerevisiae deletion strains, locus YLR113W, strain HOG1, stronger effect = lower value 0.983 | S. cerevisiae deletion strains, locus YLR221C, strain rsa3, stronger effect = lower value 0.973 | S. cerevisiae deletion strains, locus YLR258W, strain gsy2, stronger effect = lower value 0.993 | S. cerevisiae deletion strains, locus YLR262C, strain YPT6 (second series), stronger effect = lower value 0.987 | S. cerevisiae deletion strains, locus YLR262C, strain YPT6, stronger effect = lower value 1.01 | S. cerevisiae deletion strains, locus YLR268W, strain sec22, stronger effect = lower value 0.999 | S. cerevisiae deletion strains, locus YLR320W, strain mms22, stronger effect = lower value 0.957 | S. cerevisiae deletion strains, locus YLR330W, strain CHS5, stronger effect = lower value 1.01 | S. cerevisiae deletion strains, locus YLR342W, strain FKS1 (second series), stronger effect = lower value 1.06 | S. cerevisiae deletion strains, locus YLR342W, strain FKS1, stronger effect = lower value 0.988 | S. cerevisiae deletion strains, locus YLR357W, strain rsc2, stronger effect = lower value 0.978 | S. cerevisiae deletion strains, locus YLR370C, strain arc18, stronger effect = lower value 0.983 | S. cerevisiae deletion strains, locus YLR371W, strain rom2, stronger effect = lower value 1.01 | S. cerevisiae deletion strains, locus YLR384C, strain iki3, stronger effect = lower value 0.986 | S. cerevisiae deletion strains, locus YLR418C, strain cdc73, stronger effect = lower value 1.01 | S. cerevisiae deletion strains, locus YML016C, strain PPZ1, stronger effect = lower value 1.01 | S. cerevisiae deletion strains, locus YML032C, strain rad52, stronger effect = lower value 0.983 | S. cerevisiae deletion strains, locus YML120C, strain ndi1, stronger effect = lower value 0.981 | S. cerevisiae deletion strains, locus YML124C, strain tub3, stronger effect = lower value 1 | S. cerevisiae deletion strains, locus YMR058W, strain fet3, stronger effect = lower value 0.97 | S. cerevisiae deletion strains, locus YMR078C, strain ctf18, stronger effect = lower value 1 | S. cerevisiae deletion strains, locus YMR125W, strain sto1, stronger effect = lower value 1.01 | S. cerevisiae deletion strains, locus YMR129W, stronger effect = lower value 0.992 | S. cerevisiae deletion strains, locus YMR205C, strain PFK2, stronger effect = lower value 0.978 | S. cerevisiae deletion strains, locus YMR223W, strain ubp8, stronger effect = lower value 1.02 | S. cerevisiae deletion strains, locus YMR231W, strain pep5, stronger effect = lower value 1 | S. cerevisiae deletion strains, locus YMR307W, strain GAS1, stronger effect = lower value 1.06 | S. cerevisiae deletion strains, locus YNL067W, strain RPL9B, stronger effect = lower value 0.985 | S. cerevisiae deletion strains, locus YNL071W, strain lat1, stronger effect = lower value 0.994 | S. cerevisiae deletion strains, locus YNL153C, strain GIM3, stronger effect = lower value 0.975 | S. cerevisiae deletion strains, locus YNL183C, strain NPR1, stronger effect = lower value 0.927 | S. cerevisiae deletion strains, locus YNL209W, strain ssb2, stronger effect = lower value 0.993 | S. cerevisiae deletion strains, locus YNL233W, strain BNI4, stronger effect = lower value 0.993 | S. cerevisiae deletion strains, locus YNL248C, strain rpa49, stronger effect = lower value 0.996 | S. cerevisiae deletion strains, locus YNL250W, strain rad50, stronger effect = lower value 1.01 | S. cerevisiae deletion strains, locus YNL271C, strain bni1, stronger effect = lower value 1.01 | S. cerevisiae deletion strains, locus YNL298W, strain CLA4, stronger effect = lower value 1.02 | S. cerevisiae deletion strains, locus YNL307C, strain MCK1, stronger effect = lower value 1.01 | S. cerevisiae deletion strains, locus YNL322C, strain KRE1 (second series), stronger effect = lower value 0.992 | S. cerevisiae deletion strains, locus YNR049C, strain mso1, stronger effect = lower value 0.986 | S. cerevisiae deletion strains, locus YNR052C, strain pop2, stronger effect = lower value 1.01 | S. cerevisiae deletion strains, locus YOL006C, strain TOP1, stronger effect = lower value 0.953 | S. cerevisiae deletion strains, locus YOL012C, strain htz1 0.78 | S. cerevisiae deletion strains, locus YOL147C, strain pex11, stronger effect = lower value 1.01 | S. cerevisiae deletion strains, locus YOR001W, strain rrp6, stronger effect = lower value 0.997 | S. cerevisiae deletion strains, locus YOR061W, strain CKA2, stronger effect = lower value 1 | S. cerevisiae deletion strains, locus YOR069W, strain VPS5, stronger effect = lower value 1.01 | S. cerevisiae deletion strains, locus YOR070C, strain gyp1, stronger effect = lower value 0.999 | S. cerevisiae deletion strains, locus YOR080W, strain dia2, stronger effect = lower value 0.982 | S. cerevisiae deletion strains, locus YOR083W, strain WHI5, stronger effect = lower value 0.969 | S. cerevisiae deletion strains, locus YOR106W, strain vam3, stronger effect = lower value 0.958 | S. cerevisiae deletion strains, locus YOR136W, strain idh2, stronger effect = lower value 0.992 | S. cerevisiae deletion strains, locus YOR144C, strain elg1, stronger effect = lower value 0.998 | S. cerevisiae deletion strains, locus YOR184W, strain ser1, stronger effect = lower value 0.998 | S. cerevisiae deletion strains, locus YOR231W, strain MKK1, stronger effect = lower value 0.987 | S. cerevisiae deletion strains, locus YOR265W, strain rbl2, stronger effect = lower value 0.988 | S. cerevisiae deletion strains, locus YOR270C, strain vph1, stronger effect = lower value 0.956 | S. cerevisiae deletion strains, locus YOR290C, strain snf2, stronger effect = lower value 0.964 | S. cerevisiae deletion strains, locus YOR316C, strain cot1, stronger effect = lower value 1.01 | S. cerevisiae deletion strains, locus YPL051W, strain arl3, stronger effect = lower value 0.998 | S. cerevisiae deletion strains, locus YPL055C, strain LGE1, stronger effect = lower value 0.934 | S. cerevisiae deletion strains, locus YPL078C, strain atp4, stronger effect = lower value 0.988 | S. cerevisiae deletion strains, locus YPL106C, strain sse1, stronger effect = lower value 0.952 | S. cerevisiae deletion strains, locus YPL240C, strain hsp82, stronger effect = lower value 0.998 | S. cerevisiae deletion strains, locus YPL241C, strain CIN2, stronger effect = lower value 1.01 | S. cerevisiae deletion strains, locus YPL256C, strain CLN2, stronger effect = lower value 0.976 | S. cerevisiae deletion strains, locus YPR119W, strain clb2, stronger effect = lower value 1.01 | S. cerevisiae deletion strains, locus YPR141C, strain kar3, stronger effect = lower value 1.01 | S. cerevisiae deletion strains, locus YPR163C, strain tif3, stronger effect = lower value 1.01 | S. cerevisiae deletion strains, locus YPR167C, strain met16, stronger effect = lower value 1.01 | S. cerevisiae deletion strains, strain wtn01, stronger effect = lower value 1.01 | S. cerevisiae strains, strain wild type, stronger effect = lower value 1
